Bioassay records as filed in PubChem.
PglD DTNB = blocks C. jejuni PglD acetyltransferase activity. purified PglD enzyme, DTNB colorimetric CoA detection. inhibition, % at 12.5 µM. hit rate 0.098% among 360,000. AID 602405; in the data active means inhibition above about 16%, passing the limit was not always enough
SIRT5 block = inhibitors of human sirtuin-5 desuccinylase | inhibition, % at 15 µM | Purified SirT5, succinyl-peptide AMC, trypsin-coupled fluorescence | Q9NXA8 | hit rate 1.1% among 330,000; in the data active means inhibition above about 15%
Target sequence (Q9NXA8 whole entry, looked up): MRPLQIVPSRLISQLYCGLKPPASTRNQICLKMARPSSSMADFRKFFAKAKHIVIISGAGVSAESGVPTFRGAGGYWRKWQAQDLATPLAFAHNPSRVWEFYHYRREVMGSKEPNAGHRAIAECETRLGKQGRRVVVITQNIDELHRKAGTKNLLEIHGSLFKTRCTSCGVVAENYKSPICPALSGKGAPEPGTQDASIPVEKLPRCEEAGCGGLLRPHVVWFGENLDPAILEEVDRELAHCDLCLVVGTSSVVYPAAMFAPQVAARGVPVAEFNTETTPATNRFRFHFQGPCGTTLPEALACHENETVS
PvdQ inh = P. aeruginosa PvdQ acylase inhibition; AID 488965; hit rate 0.063% among 340,000; purified PvdQ acylase, fluorescence plate reader; inhibition, % at 10 µM; in the data active means inhibition above about 30%, passing the limit was not always enough;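 further: 0% = vehicle neutral wells and 100% = reference inhibitor wells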
FGF22 binding = FGF22 (human) thermal shift binding; Q9HCT0; recombinant FGF22 thermal shift, SYPRO orange fluorescence; percent of sucrose octasulfate shift, DMSO zero; activity (Tm shift, normalised), % at 9.99 µM; hit rate 1.5% among 340,000; AID 651658;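 active means mean Tm shift, scaled 0 neutral to 100 positive control, at about 1.3% or above, every replicate too, limit read from the data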
Target sequence (Q9HCT0 whole entry, looked up): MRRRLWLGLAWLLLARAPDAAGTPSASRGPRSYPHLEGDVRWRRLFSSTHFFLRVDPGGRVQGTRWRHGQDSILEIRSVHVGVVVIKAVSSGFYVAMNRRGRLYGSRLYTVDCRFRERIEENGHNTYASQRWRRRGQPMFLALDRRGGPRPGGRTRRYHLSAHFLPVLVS
dFosB activator = enhances mouse delta FosB homodimer DNA binding; P13346; purified delta FosB, TAMRA-CDK5 oligo fluorescence polarization; percent of positive-control signal above neutral wells; activation, % at 25 µM; hit rate 0.99% among 340,000; AID 493131;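 active means mean activation above about 17%, with every replicate also reaching it, limit read from the data, passing the limit was not always enough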
CDK5 inh = blocks human CDK5/p35 kinase activity; inhibition, % at 10 µM; AID 488839; Recombinant CDK5/p35, ADP-Glo luminescence, 60 min; Q00535+Q15078; hit rate 0.01% among 330,000;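 active means highest replicate inhibition of at least 50% and at least 75% of replicates reaching 50%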;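 further: plate controls were DMSO neutral control for no effect and GW8510 at 10 µM for full effect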
The depositor's hits bear a star; · = not tested or not shown; ! = not active in a repeat. Sampled rows, rich in hits. Any-hit rate of the full collection: about 2.8%.

SMILES | PglD DTNB | SIRT5 block | PvdQ inh | FGF22 binding | dFosB activator | CDK5 inh
CC(C)N(Cc1ccccc1)C(=S)Nc1ccc(F)cc1 | · | -2 | -11 | 43* | -4 | 1
O=C(c1ccccc1)c1c2c(cc3sc4ccccc4[n+]13)-c1cccc3cccc-2c13 | -12 | · | -7 | · | 22* | 0
CCOC(=O)Cn1nc(C(F)F)c(Br)c1C | · | -2 | -12 | 44* | -6 | -5
CC1CCc2c(C(=O)NCc3cccnc3)csc2C1 (configuration not stated) | 7 | -3 | 14 | 43* | -3 | 1
Cc1nc(CN2CCC(c3ccccc3)CC2)cc(=O)[nH]1 | · | -3 | -14 | 0 | -3 | 1
CC(=O)Oc1ccc2oc(=O)c3c(c2c1)CCCN3C(=O)CN1CCOCC1 | · | 0 | -13 | 43* | 2 | 0
C[C@H](CO)N1C[C@H](C)[C@H](CN(C)S(=O)(=O)c2cccs2)Oc2ccc(NC(=O)Cc3cn(C)c4ccccc34)cc2C1=O | 0 | 2 | · | 0 | · | ·
C[C@@H]1CN([C@H](C)CO)C(=O)c2cccc(NS(=O)(=O)c3cccs3)c2O[C@H]1CN(C)Cc1ccccc1 | -4 | 26*! | -6 | 0 | 3 | 9
NS(=O)(=O)c1cccc(NC(=O)COC(=O)Cc2ccc(S(=O)(=O)N3CCCCC3)s2)c1 | · | 2 | 5 | 43* | -15 | -1
COc1ccc(S(=O)(=O)N2N=C(C)Oc3ccccc3C2=O)cc1 | -28 | · | 6 | · | -4 | 1
C[C@@H]1CCCCO[C@H](CN(C)Cc2ccccc2)[C@@H](C)CN([C@@H](C)CO)C(=O)c2cc(NS(=O)(=O)c3ccc(F)cc3)ccc2O1 | -2 | 1 | · | · | · | ·
CC(C)NC(=O)Nc1ccc2c(c1)C(=O)N([C@@H](C)CO)C[C@@H](C)[C@H](CN(C)Cc1ccc(C(F)(F)F)cc1)OCCCC[C@@H](C)O2 | -4 | 17* | · | 0 | · | ·
C[C@@H]1CN([C@@H](C)CO)C(=O)c2cc(NS(=O)(=O)c3ccccc3)ccc2O[C@@H]1CN(C)CC1CCCCC1 | -3 | 25* | · | 0 | · | ·
COc1cccc(CN(C)CCCn2cnc3c(SC)ncnc32)c1 | -3 | 15* | · | 0 | · | ·
CN1CCN(c2ccc(Nc3ccnc4cc(Cl)ccc34)cc2)CC1 | 7 | 4 | -16 | · | 57* | 1
Nc1ccc(Cc2ccc(N)c(C(=O)O)c2)cc1C(=O)O | 3 | 45* | 0 | 0 | 4 | 0
COc1cccc(CNC(=O)[C@H]2[C@H](CO)[C@H]3Cn4c(ccc(-c5cccnc5)c4=O)[C@@H]2N3C(C)=O)c1 | 4 | -38 | · | 0 | · | ·
COc1cccc(-c2ccc(C#N)c(=O)[nH]2)c1 | · | -6 | 4 | 43* | -3 | -1
C[C@H]1CN([C@@H](C)CO)C(=O)c2cc(NC(=O)c3ccncc3)ccc2O[C@@H]1CN(C)S(=O)(=O)c1ccc(F)cc1 | 2 | -6 | · | 0 | · | ·
NC(=O)CCn1c(C(=O)c2cc(Cl)c(N)c(Cl)c2)c2ccccc2[n+]1[O-] | -7 | -2 | 5 | 0 | -2 | 1
CNC[C@@H]1Oc2ccc(NC(=O)Nc3ccc(OC)cc3)cc2C(=O)N([C@H](C)CO)C[C@H]1C | 0 | 2 | · | 1 | · | ·
COc1ccc(/C=C\C(=O)NCC(=O)N/N=C/c2cccc(OC)c2O)cc1 | -5 | -2 | -12 | 0 | 47* | 3
C[C@H]1CN([C@@H](C)CO)C(=O)c2cc(NC(=O)Cc3ccccc3)ccc2O[C@@H]1CN(C)Cc1ccc(Oc2ccccc2)cc1 | 2 | 17* | · | 0 | · | ·
C=CC[C@]12N=C(c3ccc(OCCCO)cc3)O[C@H]1c1ccccc1CN(Cc1ccccc1)C2=O | 6 | 8 | · | 0 | · | ·
Cc1ccc(S(=O)(=O)N(C)C[C@@H]2Oc3ccc(NS(=O)(=O)c4c(C)noc4C)cc3CC(=O)N([C@@H](C)CO)C[C@@H]2C)cc1 | 3 | 12 | · | 0 | · | ·
SMILES | PglD DTNB | SIRT5 block | PvdQ inh | FGF22 binding | dFosB activator | CDK5 inh
C[C@@H](NC(=O)C[C@@H]1CC[C@H](NC(=O)CN2CCOCC2)[C@@H](CO)O1)c1ccccc1 | -3 | -2 | · | 0 | · | ·
COc1cccc(NC(=O)CSc2ncc(S(=O)(=O)c3ccccc3)c(=O)[nH]2)c1 | -4 | 2 | -7 | 1.8* | -8 | 0
O=C1NN(c2ccccc2)C(=O)/C1=C/c1ccc(-c2ccc(C(=O)O)cc2)o1 | -4 | 24* | -5 | 0 | -5 | -3
COc1n[nH]c(C(=O)Nc2nc3ccccc3s2)c1[N+](=O)[O-] | · | 1 | -4 | 44* | 1 | -2
O=C(C[C@H]1C[C@@H]2c3cc(NC(=O)Cc4ccncc4)ccc3O[C@@H]2[C@H](CO)O1)NCC1CC1 | 5 | -2 | · | 0 | · | ·
C[C@H]1CCCCO[C@@H](CN(C)C(=O)Nc2ccc(C(F)(F)F)cc2)[C@@H](C)CN([C@@H](C)CO)C(=O)c2cc(NS(=O)(=O)c3ccc(F)cc3)ccc2O1 | -1 | 8 | · | 0 | · | ·
COc1ccc([N+](=O)[O-])cc1/C=N/NC(=O)Cc1ccccc1 | · | 3 | -13 | 44* | 0 | -8
Cc1cc(C)nc(N2CCCC(C(=O)NCc3ccc4c(c3)OCO4)C2)n1 (configuration not stated) | · | -8 | -2 | 43* | -3 | -7
COC(=O)Nc1ccc(Cn2cc(C(F)(F)F)ccc2=O)cc1 | · | 17* | -8 | 0 | -2 | -5
CO/N=C\CC(=O)Nc1ccc(Cl)cc1Cl | · | -3 | 8 | 43* | 3 | 0
CCCc1cc(=O)[nH]c(SCC(=O)Nc2ccc(C)cc2)n1 | · | 1 | -7 | 0 | 4 | 0
COc1ccc(-c2ccc3c(c2)O[C@@H](CN(C)C)[C@@H](C)CN([C@H](C)CO)S3(=O)=O)cc1 | -2 | -7 | · | 0 | · | ·
Cc1ccc2nc3c(c(C(=O)OC4CCOC4=O)c2c1)CCCC3 (configuration not stated) | 9 | -4 | -8 | 43* | -21 | -5
COc1ccccc1NC(=O)Nc1ccc2c(c1)C(=O)N(C)C[C@@H](OC)[C@@H](C)CN(C)[C@@H](C)CO2 | 1 | -3 | · | 0 | · | ·
C[C@H](CO)N1C[C@H](C)[C@H](CN(C)C(=O)Cc2ccccn2)Oc2cc(C#Cc3ccccc3)ccc2S1(=O)=O | -1 | 3 | · | 0 | · | ·
CCCNC(=O)N[C@@H]1CC[C@H](CCn2cc(C3CCCCC3)nn2)O[C@H]1CO | -4 | 0 | · | 0 | · | ·
N#CC(c1ccc(Cl)cc1)c1ncc(C(F)(F)F)cc1Cl (configuration not stated) | 0 | · | 57* | · | 6 | -2
Cc1noc(C)c1NC(=O)Nc1ccc2c(c1)C(=O)N(C)[C@@H]1CC[C@@H](CC(=O)NCc3ccc(Cl)cc3)O[C@@H]1CO2 | -3 | 0 | · | 1 | · | ·
Cc1ccc(S(=O)(=O)Nc2ccc3c(c2)C(=O)N([C@@H](C)CO)C[C@H](C)[C@@H](CN(C)C(=O)Nc2ccc(C(F)(F)F)cc2)O3)cc1 | -153 | 16* | · | 0 | · | ·
COc1ccccc1NC(=O)C(C)OC(=O)c1cc2ccccc2[nH]1 (configuration not stated) | 3 | -4 | -15 | 0 | -8 | -1
O=C(Nc1ccc(OCC(=O)N2CCOCC2)cc1)Nc1cccc(Cl)c1 | · | -4 | -11 | 0 | -3 | 1
